Compound activity from PubChem.
The list is not random: actives were taken first. Their share in the collection is about 2.5%.
NFkB SMM: binders of human NF-kappa-B p105; Small molecule microarray, anti-His fluorescence binding; calls only; 17,000 compounds, 1.3% hits; AID 624139;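 active means spot fluorescence over background significantly raised, with a chance value under 7% in all four replicate spots of the compound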;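 further: probe protein is his-tagged human p50 processed subunit at 1 µg/ml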
Myc binder: binders of human c-Myc. 17,000 compounds, 1.5% hits. calls only. small molecule microarray, His-c-Myc binding, anti-His fluorescence;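 active means spot fluorescence over background with P-value below 7% in all four replicate spots, showing protein binding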
Target sequence (P01106 whole entry, looked up): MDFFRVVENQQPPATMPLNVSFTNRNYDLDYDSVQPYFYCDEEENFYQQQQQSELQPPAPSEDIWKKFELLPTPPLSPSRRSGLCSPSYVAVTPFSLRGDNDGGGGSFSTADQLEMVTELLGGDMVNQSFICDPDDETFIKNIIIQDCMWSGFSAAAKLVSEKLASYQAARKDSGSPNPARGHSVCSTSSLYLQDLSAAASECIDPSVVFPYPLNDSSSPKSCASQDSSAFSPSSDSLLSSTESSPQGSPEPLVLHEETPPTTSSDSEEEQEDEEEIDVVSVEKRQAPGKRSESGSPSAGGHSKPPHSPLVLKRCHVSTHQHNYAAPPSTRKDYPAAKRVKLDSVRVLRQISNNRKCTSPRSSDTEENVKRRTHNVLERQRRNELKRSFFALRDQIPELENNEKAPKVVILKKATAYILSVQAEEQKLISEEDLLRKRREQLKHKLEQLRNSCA
p53 mut binder: mutant p53 (human) binding. small molecule microarray binding, anti-GST fluorescence. 17,000 compounds, 0.4% hits. calls only. AID 624136;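 active means compounds whose four printed spots each glow above background more than chance allows, each with a p-value under 7%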
STAT3 binder: binds human STAT3 on microarray. P40763. Small molecule microarray, His-STAT3 binding, anti-His fluorescence. 17,000 compounds, 0.2% hits. calls only;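 active means compounds whose four printed spots each show fluorescence over background unusually high for their array block, chance value under 7%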
Calls only; - = inactive; + = active, no number.

SMILES	NFkB SMM	Myc binder	p53 mut binder	STAT3 binder
CCCC[C@H]1OB(O)C[C@H]2C1=C(COc1ccccc1)Cn1c(=O)n(-c3ccccc3)c(=O)n12	-	-	-	-
COC(Cc1nc2ccccc2s1)C(=O)O (stereo unspecified)	-	+	-	-
C[C@@H]1O[C@@H](Oc2cc(O)c3c(=O)c(O[C@@H]4O[C@@H](C)[C@H](O[C@@H]5O[C@@H](C)[C@H](O)[C@@H](O)[C@H]5O)[C@@H](O)[C@H]4O)c(-c4ccc(O)cc4)oc3c2)[C@H](O)[C@H](O)[C@H]1O	-	-	-	-
Cc1noc(C)c1S(=O)(=O)N(C)C[C@H]1OCCCC[C@H](C)Oc2ccc(NC(=O)NC(C)C)cc2C(=O)N([C@H](C)CO)C[C@@H]1C	-	-	-	-
C[C@@H]1CCCCO[C@H](CN(C)C(=O)CCC(F)(F)F)[C@H](C)CN([C@@H](C)CO)C(=O)c2cc(NC(=O)Cc3ccccc3)ccc2O1	+	+	-	-
CCn1c2ccccc2c2cc(NC(=O)COc3ccc([N+](=O)[O-])cc3)ccc21	-	-	-	-
Cc1cc(C)c(S(=O)(=O)NCC(=O)O)c(C)c1	-	+	-	-
CN1CCN(CC(=O)N2N=C(c3c(-c4ccccc4)c4cc(Cl)ccc4[nH]c3=O)CC2c2ccccc2)CC1 (stereo unspecified)	-	-	-	-
CC1(C)CC[C@]2(C(=O)O)CC[C@]3(C)C(=CCC4[C@@]5(C)CC[C@H](O[C@@H]6OC[C@H](O)[C@H](O)[C@H]6O)[C@@](C)(CO)C5CC[C@]43C)C2C1 (stereo partly specified)	+	-	-	-
Cc1noc(C)c1S(=O)(=O)Nc1ccc2c(c1)CC(=O)N([C@@H](C)CO)C[C@H](C)[C@H](CN(C)Cc1ccc(-c3ccccc3)cc1)O2	-	-	-	-
C/C=C/C/C=C/CCC(=O)[C@H]1O[C@H]1C(N)=O	+	-	-	-
O=S1(=O)N=C(N(CCO)c2ccc(Cl)cc2)c2ccccc21	-	-	-	-
Cc1nnc(SCC(=O)Nc2cccc(I)c2)s1	-	-	-	-
Cc1ccc2nc(SCc3nc4ccccc4n3C)[nH]c2c1	-	-	-	-
COC(=O)c1c(NC(=S)NCc2ccco2)sc2c1CCC(C)C2 (stereo unspecified)	-	-	-	-
C[C@@H]1CN([C@H](C)CO)C(=O)c2cc(NC(=O)Nc3ccc4c(c3)OCO4)ccc2O[C@H]1CN(C)CC1CCCCC1	-	-	-	-
Cc1ccc(-c2cc3ccccn3c2C(=O)CSc2nnc(C)s2)cc1	-	+	-	-
C=CCOC(=O)[C@H]1[C@@H]2C(=O)O[C@@H](c3ccccc3)[C@@H](c3ccccc3)N2[C@@H](c2ccc(OCCOC(=O)[C@@H]3C[C@@H]4C(=O)N[C@@H](Cc5ccccc5)C(=O)N4[C@@H]3c3cccc(OCCO)c3)cc2)[C@]12C(=O)Nc1ccc(I)cc12	+	-	-	-
Nc1nc(CN2CCN(C(=O)c3ccco3)CC2)nc(N2CCCc3ccccc32)n1	-	-	-	-
Cc1nn(CCCC(=O)O)c(C)c1[N+](=O)[O-]	-	+	-	-
C[C@@H]1CN([C@@H](C)CO)C(=O)c2cc(NC(=O)CCC(F)(F)F)ccc2O[C@@H](C)CCCCO[C@@H]1CN(C)C(=O)CCC(F)(F)F	+	+	-	-
Cc1cc(-n2nc3ccccc3n2)c2oc(SCc3nnc(-c4ccccc4)o3)nc2c1	-	-	-	-
C[C@H](CO)N1C[C@H](C)[C@H](CN(C)C(=O)C2CCCCC2)OCCCC[C@H](C)Oc2ccc(NS(=O)(=O)c3cccs3)cc2C1=O	-	-	-	+
Cc1ccc(S(=O)(=O)Nc2ccc3c(c2)C(=O)N([C@@H](C)CO)C[C@H](C)[C@@H](CN(C)C(=O)CCC(F)(F)F)OCCCC[C@H](C)O3)cc1	+	-	-	-
O=C(O)c1cc(O)c2c(c1)C(=O)c1cccc(O)c1C2=O	-	-	-	-
SMILES	NFkB SMM	Myc binder	p53 mut binder	STAT3 binder
C[C@@H]1CCCCO[C@@H](CN(C)C(=O)Nc2ccccc2)[C@H](C)CN([C@@H](C)CO)C(=O)c2cc(NC(=O)C3CCCCC3)ccc2O1	+	+	+	-
O=C(O)CNS(=O)(=O)c1cc(Cl)c(Cl)cc1Cl	+	+	+	-
COc1cc(OC)c2ccc(=O)oc2c1CC(O)C(C)(C)OC (stereo unspecified)	-	-	-	-
C[C@H](CO)N1C[C@H](C)[C@@H](CN(C)C(=O)CCC(F)(F)F)OCCCC[C@H](C)Oc2ccc(NS(=O)(=O)c3ccccc3)cc2C1=O	-	-	-	-
CC(C)(C)NS(=O)(=O)c1ccc(NC(=O)COc2ccc3ccccc3c2Br)cc1	-	-	-	-
O=[N+]([O-])c1ccc(NCCNCCO)cc1	-	-	+	-
C[C@H](CO)N1C[C@H](C)[C@@H](CN(C)C(=O)CCC(F)(F)F)OCCCC[C@H](C)Oc2ccc(NC(=O)CCC(F)(F)F)cc2C1=O	-	-	-	-
C[C@@H]1CN([C@@H](C)CO)C(=O)c2cc(NC(=O)Nc3ccc(F)cc3)ccc2O[C@@H](C)CCCCO[C@H]1CN(C)C(=O)Nc1cccc2ccccc12	-	-	-	-
C[C@H](CO)N1C[C@H](C)[C@@H](CN(C)Cc2ccc(C(F)(F)F)cc2)Oc2ccc(NC(=O)Cc3cn(C)c4ccccc34)cc2CC1=O	+	+	-	-
